Compound activity: PubChem BioAssay, Broad Institute
PAX8 inh HTS – lowers PAX8-driven luciferase in RMG-I cells; RMG-I TPO-luciferase reporter, SteadyGlo, 24 h; inhibition, % at 12.6 µM; 360,000 tested, 1.2% active; AID 652154;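 active means mean replicate inhibition at least 60% with every replicate also reaching 60%; inconclusive means only one of the two criteria is met; inactive means mean below 60% and not all replicates reaching 60%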;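 further: luciferase light reporting Pax8 driven TPO promoter activity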
LMP1 NFkB inh – Epstein-Barr LMP1 NF-kappaB reporter inhibition | LMP1-induced NF-kappaB luciferase reporter cells, luminescence | inhibition, % at 12.5 µM | 350,000 tested, 0.69% active | AID 504558; in the data active means inhibition above about 41%; inconclusive means no clear call, values can overlap the other calls
TRPM1 prom inh – MITF TRPM1 promoter inhibition in SK-MEL-5 cells. SK-MEL-5 TRPM1 promoter luciferase, 24 h. inhibition, % at 12.5 µM. 330,000 tested, 0.83% active;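 active means mean inhibition across replicates of 60% or more, whatever share of single replicates reaches that level; inconclusive means some that reach 60%, reason not given; inactive means mean inhibition across replicates below 60%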
LGR2 inh – blocks bursicon-induced cAMP signaling via Drosophila LGR2 | HEK293 LGR2, CRE-luciferase, bursicon-stimulated, 4 h | inhibition, % at 9.99 µM | 380,000 tested, 0.35% active | AID 720647;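 active means drop in luminescence signal, shown as inhibition above about 50% in the replicate tests, limit read from the data, passing the limit was not always enough; inconclusive means probably only some replicates passing the limit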;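 further: agonist challenge used bursicon conditioned medium at about half maximal strength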
EWS-Fli block – blocks EWS/Fli oncoprotein-driven transcription. inhibition, % at 12.6 µM. A673 NR0B1-luciferase reporter, viability-normalised. 350,000 tested, 0.67% active;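 active means mean inhibition of at least 50% after viability correction, with every replicate also passing that limit; inconclusive means mean reaches 50% but only one of two replicates passes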;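 further: firefly luciferase signal divided by Alamar Blue viability fluorescence both relative to DMSO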
Shn3 3UTR inh – inhibitors of Schnurri-3 3'UTR reporter in osteoblasts. Clone20 osteoblast Shn3 3'UTR firefly luciferase, 24 h. inhibition, % at 12.5 µM. 360,000 tested, 0.52% active. AID 588674;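 active means mean inhibition of at least 75% with every replicate also reaching 75%; inconclusive means mean inhibition at least 75% but some replicate below; inactive means mean inhibition below 75%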
A number is an active result; n = inactive; u = inconclusive; x = no result given; ! = a repeat was not active. Sampled rows, rich in hits. Any-hit rate of the full collection: about 2.2%.

SMILES	PAX8 inh HTS	LMP1 NFkB inh	TRPM1 prom inh	LGR2 inh	EWS-Fli block	Shn3 3UTR inh
CCOC(=O)c1csc(NC(=O)CCS(=O)(=O)c2ccc(Cl)cc2)n1	84	n	x	n	n	n
O=C(Nc1ccc(F)cc1)Nc1ccc(N2CCCC2)c(S(=O)(=O)Nc2ccccc2Cl)c1	88.1	n	74.7	x	n	n
C/C(=N\NC(=O)c1ccc(F)cc1)c1ccccn1	63	n	n	n	n	89
C[C@@H]1CN([C@H](C)CO)C(=O)c2cccc(NC(=O)C3CCCCC3)c2O[C@@H]1CN(C)S(=O)(=O)c1cccs1	n	x	x	n	n	x
COc1ccc(C(=O)O/N=C(\N)c2ccccc2)cc1	n	n	n	79	n	n
COc1ccc2c(c1)OC(=O)CC2c1cc(OC)c(OC)c(OC)c1 (configuration not stated)	n	89	n	n	n	n
O=C(Cc1ccccc1)N1CC[C@H]2[C@H](CO)Nc3ccc(-c4cccc(F)c4)cc3[C@H]21	n	x	x	n	n	x
COc1ccc(CNCCC(c2ccc(OC(C)C)cc2)c2ccccc2OC)cc1OC (configuration not stated)	n	n	66.2	n	u	n
COCCn1c(C)cc(C(=O)COC(=O)c2cccnc2SC)c1C	n	n	n	n	n	n
O=C1/C(=C/c2ccco2)SC(=S)N1C1CCS(=O)(=O)C1 (configuration not stated)	n	n	n	55	n	n
CNC[C@@H]1Oc2ncc(/C=C/c3ccccc3)cc2C(=O)N([C@H](C)CO)C[C@H]1C	n	x	x	n	n	x
O=C(Nc1ccc(Cl)c(Cl)c1)Nc1ccc(N2CCCC2)c(S(=O)(=O)Nc2ccccc2Cl)c1	n	n	73.1	n	x	97.7
N#C/C(=C\c1ccco1)C(=O)NCc1ccccc1	x	n	n	x	x	n
Cc1ccc(-c2csc3ncnc(SCC(=O)O)c23)cc1	n	n	n	n	n	n
C[C@H](CO)N1C[C@H](C)[C@@H](CN(C)S(=O)(=O)c2ccc(F)cc2)OCCCC[C@H](C)Oc2ccc(NS(=O)(=O)c3ccc(Cl)cc3)cc2C1=O	90.0	x	x	n	n	x
O=C(CSc1nnnn1-c1ccccc1)Nc1nsc(-c2ccccc2)n1	x	n	n	x	x	n
CN(C)C(=O)c1ccc(-c2ccc(C3[C@@H]4CN(C(=O)c5ccccn5)C[C@H]3N4)cc2)cc1 (some centres not stated)	n	x	x	n	n	x
O=C(NC[C@@H]1[C@@H](c2ccccc2)[C@@H](CO)N1Cc1ccccc1)c1ccccn1	x	x	x	n	x	x
CN(C)Cc1cn(CC[C@@H]2CC[C@H](NS(=O)(=O)c3ccc(-c4ccccc4)cc3)[C@H](CO)O2)nn1	n	x	x	n	n	x
CN(CC1CCCO1)S(=O)(=O)c1ccc(C(=O)Nc2ccccc2F)cc1 (configuration not stated)	n	n	n	n	n	n
CCOC(=O)c1c[nH]c2nc(C)ccc2c1=O	n	n	n	n	n	n
COCC(=O)N1C[C@@H](C)[C@H](OC)CN(C)C(=O)c2ccc(NC(=O)c3ccccc3)cc2OC[C@@H]1C	x	x	x	n	n	x
COc1ccc(-c2nnn(CC(=O)Nc3ccc4c(c3)OCCO4)n2)cc1OC	x	n	n	x	x	85
COC(=O)[C@]12CCCCC=C1N(Cc1cccc3ccccc13)C(=O)[C@H](CC(=O)NCc1ccc(OC)c(OC)c1)C2	n	x	x	89	n	x
C[C@@H]1CN([C@H](C)CO)C(=O)c2cc(NC(=O)c3ccccc3)ccc2O[C@@H](C)CCCCO[C@@H]1CN(C)C(=O)c1ccncc1	n	x	x	n	x	x
SMILES	PAX8 inh HTS	LMP1 NFkB inh	TRPM1 prom inh	LGR2 inh	EWS-Fli block	Shn3 3UTR inh
CCCCCCCCCC[n+]1cccc2c3ccccc3ccc21	81	n	101	76	n	n
CC1=NN(C(N)=S)C(=O)C1N=Nc1cccc(C(=O)O)c1 (configuration not stated)	n	49	n	61	n	n
Cc1ccc(-n2cc(CNCCCn3cccn3)c(-c3cccc(C)c3)n2)cc1	n	n	78.9	n	n	n
N#CC1=C(N)Oc2cc3ccccc3cc2C1c1cccs1 (configuration not stated)	n	n	n	x	x	n
Cc1cccc(C)c1NC(=O)CN(C)CC(=O)Nc1ccccc1Oc1ccccc1	n	62.9	n	n	n	n
Cc1cc(C)cc(CC2CC(=O)N(c3cc(C)ccc3C)C2=O)c1 (configuration not stated)	n	n	n	n	n	n
C[C@@H]1CN([C@@H](C)CO)C(=O)Cc2cc(NC(=O)NC3CCCCC3)ccc2O[C@H]1CN(C)Cc1ccc(Oc2ccccc2)cc1	71.1	x	x	n	n	x
COc1cccc(NC(=O)N2C[C@H](O)COC[C@@H]3O[C@@H](CC(=O)NCc4ccccc4F)CC[C@H]32)c1	x	x	x	n	x	x
Cc1noc(C)c1NC(=O)Nc1cccc2c1O[C@H](CN(C)Cc1ccc(C(F)(F)F)cc1)[C@H](C)CN([C@@H](C)CO)C2=O	81	x	x	n	n	x
C[C@@H]1CCCCO[C@H](CN(C)S(=O)(=O)c2cn(C)cn2)[C@H](C)CN([C@@H](C)CO)C(=O)c2cc(NS(=O)(=O)c3cccs3)ccc2O1	n	x	x	n	n	x
C[C@@H]1CN([C@@H](C)CO)C(=O)Cc2cc(NS(=O)(=O)c3ccc(F)cc3)ccc2O[C@H]1CN(C)Cc1ccc(Cl)c(Cl)c1	93.3	x	x	n	n	x
CCCn1c(C)cc(C(=O)COC(=O)c2ccc[nH]c2=O)c1C	n	48	n	56	x	n
O=C(N/N=C/c1ccco1)c1cc(-c2ccccc2)nc2ccccc12	n	n	n	n	x	n
CC(C)c1ccc(C2C3=C(COC3=O)Nc3cc4c(cc32)OCO4)cc1 (configuration not stated)	78.7	n	n	n	n	n
Cc1cc(OCC(=O)Nc2ccccn2)c2c(C)cc(=O)oc2c1	n	48.7	n	n	x	n
COc1cccc(S(=O)(=O)N[C@H]2C=C[C@@H](CC(=O)NCc3ccccc3)O[C@H]2CO)c1	n	x	x	n	n	x
COc1cc(CNCCN2CCOCC2)ccc1OCc1ccc(Cl)cc1	x	n	n	x	x	n
C[C@H](NC(=O)N(C)C[C@H]1OCc2ccccc2-c2c(n(C)c3ccccc23)C(=O)N([C@H](C)CO)C[C@@H]1C)c1ccccc1	n	x	x	n	n	x
Cc1ccc(S(=O)(=O)Nc2ccc3c(c2)C(=O)N([C@@H](C)CO)C[C@@H](C)[C@H](CN(C)C(=O)Cc2ccccc2)OCCCC[C@H](C)O3)cc1	n	x	x	n	n	x
C[C@@H]1CN([C@@H](C)CO)C(=O)Cc2cc(NC(=O)CCCCCC(=O)Nc3ccccc3N)ccc2O[C@@H]1CN(C)Cc1ccc(Cl)c(Cl)c1	70	x	x	n	n	x
Cc1noc(C)c1NC(=O)N(C)C[C@@H]1Oc2cc(C#CCN(C)C)ccc2S(=O)(=O)N([C@H](C)CO)C[C@@H]1C	x	x	x	n	n	x
Cc1cc(C(=O)COC(=O)c2ccccc2O)c(C)n1CC1CCCO1 (configuration not stated)	81.3	86.7	84.0	99.8	84.3	n
Nc1nc(Cl)nc2c1ncn2C1CC(O)C(CO)O1 (configuration not stated)	n	n	n	n	n	90
COc1ccc(-c2ccc3c(c2)[C@@H]2[C@@H](CCN2C(=O)NC2CCCCC2)[C@H](CO)N3C)cc1	82	x	x	n	n	x
